Sampled rows, rich in hits. Any-hit rate of the full collection: about 7.6%.
KB-3-1 cytotox = kills parental KB-3-1 adenocarcinoma cells. 400,000 compounds, 1.4% hits. KB-3-1 viability, CellTiter-Glo ATP luminescence, 72 h. Potency, µM (doses to about 46.1 µM), most hits filed as cytotoxic; also: potency is read from the fitted curve at half-maximal effect; % is scaled to controls: 0 for no effect and ±100 for the full control effect; nearly all actives have a fitted effect of over 60% in size
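Cytotoxicity in the drug-sensitive parental line KB-3-1 was scored as loss of CellTiter-Glo luminescence following 72 h incubation with compound. Values come from curve fitting of normalized concentration-response data.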
SW480 rereplic = induces DNA re-replication in SW480 colon adenocarcinoma cells; 340,000 compounds, 1.8% hits; Potency, µM (highest dose often 46.1 µM), inactives show at the top dose re-replication activation, actives largely listed as activators; SW480 DNA re-replication, Hoechst DNA content imaging, 48 h; AID 624297; also: potency is read from the fitted curve at half-maximal effect; % of control where 0% means no effect; nearly all actives have a fitted effect of over 55% in size
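Readout is total intensity of Hoechst-stained nuclei, excited at 405 nm and collected at 500-530 nm. Compound treatment lasted 48 hr at 37 C in 5% CO2 before staining.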
KCNH2 3.1 inh = inhibitors of human KCNH2 3.1 potassium channel isoform; U2OS KCNH2 3.1, thallium flux FluxOr; hits give low values; activity change, % (tested at about 1.8 µM); 340,000 compounds, 0.95% hits; AID 720553;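 active = maximum activity change below -70%; inconclusive = maximum activity change from -70% to -50%; inactive = maximum activity change above -50%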;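 also: thallium influx rate constant from kinetic fluorescence after stimulation buffer; % is scaled to controls: 0 for no effect and ±100 for the full control effect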
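Virally transduced U2OS (3.1 isoform, 4 h infection in dark at RT) → overnight 37 C → FluxOr + Red40 in HBSS/HEPES, 45 min → stimulation buffer, 2 min kinetic read → rate constant vs DMSO controls.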
MCF10A rerep = DNA re-replication induction in MCF 10a cells; Potency, µM (titrated, usually from 46.1 µM), without a hit: top-dose activity, positive = re-replication, most hits filed as activators; MCF 10A DNA re-replication, Hoechst nuclear intensity, 48 h; 350,000 compounds, 2.9% hits; also: potency is read from the fitted curve at half-maximal effect; % of control where 0% means no effect; nearly all actives have a fitted effect of over 50% in size
hERG WT inh = blocks the wildtype human KCNH2 potassium channel | U2OS, BacMam KCNH2, thallium flux FluxOr; hits give low values | activity change, % at 1.84 µM | 340,000 compounds, 0.37% hits;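 active = maximum activity change below -70%; inconclusive = maximum activity change between -70% and -50%; inactive = maximum activity change above -50%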; also: % is scaled to controls: 0 for no effect and ±100 for the full control effect
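U2OS cells were transduced with wild-type KCNH2 virus (2.03 x 10^8 / mL) for 4 h at room temperature, then cultured overnight at 37 C. Thallium flux was read with FluxOr dye. Rate constants were normalized to DMSO controls.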
KB-V1 cytotox = kills drug-selected multidrug resistant KB-V1 cells. KB-V1 MDR cells viability, CellTiter-Glo, 72 h. Potency, µM (series often up to 46.1 µM), hits mostly cytotoxic. 400,000 compounds, 3.4% hits. AID 1347076; also: potency is read from the fitted curve at half-maximal effect; % is scaled to controls: 0 for no effect and ±100 for the full control effect; nearly all actives have a fitted effect of over 60% in size
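KB-V1, DMEM (no phenol red) + 10% FBS; cpd pin-transferred, titration series; 72 h, 37 degrees C; CellTiter-Glo, luminescence. Data normalized, curve-fit.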
* hit, by the source's call; i = inactive; u = inconclusive; x = no result shown. Unless noted, calls follow the shape of the dose curve; as a rule, active = well fitted curve in the direction sought with a large enough effect; inconclusive = small, poorly fitted or top-dose-only effect, or another doubt; inactive = no such curve, though single readings can be large; an effect the other way counts as inactive or inconclusive.

SMILES | KB-3-1 cytotox | SW480 rereplic | KCNH2 3.1 inh | MCF10A rerep | hERG WT inh | KB-V1 cytotox
CCCOc1ccc(C(=O)C(CN2CCCC2)c2ccccc2)cc1 (stereo not drawn) | 23µM* | u | -17 | 8.2µM* | 0 | u
COc1ccc(NC(=O)C2CCCN2C(=O)Nc2ccc(OC)cc2)cc1 (stereo not drawn) | i | -2% | -2 | -3% | -4 | i
COc1ccc(S(=O)(=O)N2CCN(CC(=O)Nc3ccc(C)c(F)c3)CC2)cc1 | i | -4% | -26 | -2% | 20 | 6.5µM*
CCOc1ccc(CNC(=O)c2ccc(Sc3ccc(Cl)cc3)c(NC(C)=O)c2)cc1 | u | 4% | 7 | u | -3 | 8.2µM*
C=CC[C@@H](Cc1ccc(F)cc1)C(=O)OC[C@@H]1CCCN1C(=O)[C@H](CC=C)CC(=O)NCCO | i | -10% | -10 | -2% | -27 | i
CCC(=O)N1CCN(c2ccc(Cl)cc2NC(=O)c2ccc([N+](=O)[O-])o2)CC1 | i | 9.2µM* | -4 | u | 2 | i
Cc1ccc(C)c(NC(=O)C(Sc2nc3ccc(C)cc3[nH]2)c2ccccc2)c1 (stereo not drawn) | i | u | x | 21µM* | -10 | i
CCN1CCN(c2ccc(NC(=O)c3ccc([N+](=O)[O-])o3)cc2Cl)CC1 | i | 1% | 0 | 1.3µM* | 13 | u
Cc1cccc(CNc2ncnc3ccc(-c4ccc5c(c4)OCCO5)cc23)c1 | 8.2µM* | 21% | x | u | x | i
O=C(C[n+]1ccccc1Br)c1ccc(Cl)cc1 | i | x | x | x | x | i
COc1ccc(C(=O)/C=C2/C(=O)Nc3ccccc32)cc1OC | i | u | -10 | 8.2µM* | 6 | i
N#CC1=C(N)Oc2cc(N)ccc2C1c1cccc(Br)c1 (stereo not drawn) | 8.2µM* | u | -7 | 1.6µM* | -5 | u
Nc1[nH]c(=O)nc2nnsc12 | u | x | x | x | x | i
CN1C(=O)c2ccc(NC(=O)C3CC3)cc2C1=O | i | -6% | 11 | -11% | 5 | i
COc1ccc(N(C)C2=NS(=O)(=O)c3ccccc32)cc1 | u | 2.6µM* | 1 | 5.8µM* | -3 | i
CC1CN(C(=O)N2CCC(C(=O)NCCC3=CCCCC3)CC2)c2ccccc2O1 (stereo not drawn) | i | x | x | x | x | i
COc1cccc(/C=N\n2c(C)nnc2C)c1OC | i | -3% | 2 | 1% | 1 | i
COC(=O)[C@]12CCCCC=C1N(CCc1ccc(OC)c(OC)c1)C(=O)[C@H](CC(=O)NCc1cccc3ccccc13)C2 | i | x | x | x | x | 21µM*
CN1CCC(NCCC(c2ccc(F)cc2)c2ccc(Cl)cc2)CC1 (stereo not drawn) | 16µM* | u | -38 | u | 3 | u
Cc1cc(C)n(CC(O)Cn2c3ccccc3c3ccccc32)n1 (stereo not drawn) | i | 6% | -8 | u | -7 | i
CCCCCn1cnc2c(sc3nc4c(cc32)CSC(C)(C)C4)c1=O | i | -75% | -24 | -51% | -2 | 15µM*
NCC[C@H](O)C(=O)N[C@@H]1C[C@H](N)[C@@H](O[C@H]2O[C@H](CN)CC[C@H]2N)[C@H](O)[C@H]1O[C@H]1O[C@H](CO)[C@@H](O)[C@H](N)[C@H]1O | x | 0% | x | 2% | x | x
Cc1cccc(OCc2nnc(SCC(=O)c3cccs3)n2C)c1C | i | 3% | 13 | 2% | -7 | 16µM*
Cc1cc(NS(=O)(=O)c2ccc(N)cc2)nc(C)n1 | x | 1% | x | -2% | x | x
CCc1ccc(-c2nc3ccc(Br)cc3c(C(=O)O)c2C)s1 | u | 0% | -37 | 10% | -5 | i
SMILES | KB-3-1 cytotox | SW480 rereplic | KCNH2 3.1 inh | MCF10A rerep | hERG WT inh | KB-V1 cytotox
Cc1ccc(COc2cccc3c2CCN(Cc2ccc(F)cc2)C3=O)cc1 | u | 16% | 1 | 23% | 1 | 5.8µM*
O=C(CSc1n[nH]c(=O)n1Cc1ccco1)Nc1ccccc1 | i | -4% | -29 | -1% | 7 | u
CC(C)Cn1c([N+](=O)[O-])nc2c1c(=O)[nH]c(=O)n2C | u | u | -4 | 12µM* | 0 | u
COc1ccc(N2CCOCC2)c(NC(=O)COc2cccc(C)c2C)c1 | i | 0% | -11 | u | 11 | u
O=C1CCC(C(=O)OCC(=O)Nc2ccc(Cl)cc2C(F)(F)F)=NN1 | u | -13% | 2 | 0% | 4 | i
C/C(=N\NC(=S)Nc1cc(S(=O)(=O)N2CCOCC2)ccc1Cl)c1ccccc1F | u | u | -8 | u | -4 | 3.7µM*
Nc1ccc(-c2nc3ccccc3[nH]2)cc1 | i | -10% | 4 | u | -3 | i
CCn1c(O)c(N=NC(=O)CNC(=O)c2ccco2)c2ccccc21 | u | -7% | 0 | 2% | 4 | i
CC1CCN(CC(=O)Nc2ccc3c(c2)OCO3)CC1 | i | -80% | 5 | 10% | -3 | i
CSc1ccccc1OCc1cc(C(=O)N(C)Cc2ccc(C)o2)no1 | i | u | -5 | 10% | 0 | i
COC(C[C@@H]1O[C@@H]1[C@H](O)[C@@H](C)OCc1ccccc1)OC | i | -16% | -1 | 5% | -12 | u
CCC(=O)[C@@H](C)[C@@H](OC(C)=O)[C@H](C)C[C@@H](C)[C@H]1OC(=O)C[C@@]2(O)CC=C(C)C(O2)C(C)=CCCC[C@H](O[C@H]2C[C@@H](OC(N)=O)[C@H](OC(C)=O)[C@@H](C)O2)C=C[C@H](C)C[C@H]1C | 1.3µM* | x | x | x | x | i
O=C(CN1CCN(c2ccccc2)CC1)Nc1ccccc1Sc1ccccc1 | i | x | -20 | u | -5 | u
O=C(NC1CCCC1)c1cc2nc(-c3ccco3)cc(C(F)(F)F)n2n1 | i | 26% | 4 | 1% | 5 | i
[O-][n+]1c2ccccc2cc2ccccc21 | i | 18µM* | 3 | 18µM* | 5 | i
CCCn1c(O)c(N=NC(=O)c2ccco2)c2ccccc21 | u | 4% | 4 | 14% | -4 | 2.6µM*
O=C(CN1CCN(S(=O)(=O)c2ccc(Br)cc2)CC1)N/N=C/c1ccc(Br)s1 | i | 3% | -76* | -7% | -27 | 21µM*
CC(=O)N1CCN(c2ccc(NC(=O)c3ccccc3Cl)cc2)CC1 | i | 7% | 16 | 3% | -2 | i
Cc1ccc2c(CC(=O)NCc3ccco3)coc2c1C | 7.3µM* | u | 3 | 12µM* | -2 | 5.8µM*
O=c1cc(CCc2ccccc2)oc2cccc(O)c12 | i | -7% | -3 | 7% | -4 | u
CCOC(=O)c1c(C)c(C(=O)NCc2ccccn2)c(C)n1CC | i | u | -2 | 18% | 4 | 16µM*

Compound activity: PubChem, National Center for Advancing Translational Sciences (NCATS)
